Only some compounds are listed: those with a hit (about 19% of all), similar ones and a draw of the others.
TDP1 cell CPT: DT40-hTDP1 cell growth loss with CPT; chicken DT40 Tdp1-/-;hTDP1 cells + 20 nM CPT, ATP luminescence, 48 h; Potency, µM (series often up to 46.2 µM), most hits filed as inhibitors; 420,000 compounds, 12% hits; note: nearly all actives have a fitted effect of over 55% in size
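Cell growth measured by CellTiter-Glo luminescence after a minimum 48 h, 37 C compound exposure with 20 nM CPT in Tdp1-knockout DT40 cells stably expressing hTDP1, seeded 400/well; qHTS titration format.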
ASM inhibitor: blocks human secretory acid sphingomyelinase; P17405; placental ASM, HMU-PC fluorogenic substrate, 60 min; Potency, µM (top dose mostly 57.5 µM), usual class: inhibitors; 340,000 compounds, 0.006% hits
Target sequence (P17405 47-631 limits assumed): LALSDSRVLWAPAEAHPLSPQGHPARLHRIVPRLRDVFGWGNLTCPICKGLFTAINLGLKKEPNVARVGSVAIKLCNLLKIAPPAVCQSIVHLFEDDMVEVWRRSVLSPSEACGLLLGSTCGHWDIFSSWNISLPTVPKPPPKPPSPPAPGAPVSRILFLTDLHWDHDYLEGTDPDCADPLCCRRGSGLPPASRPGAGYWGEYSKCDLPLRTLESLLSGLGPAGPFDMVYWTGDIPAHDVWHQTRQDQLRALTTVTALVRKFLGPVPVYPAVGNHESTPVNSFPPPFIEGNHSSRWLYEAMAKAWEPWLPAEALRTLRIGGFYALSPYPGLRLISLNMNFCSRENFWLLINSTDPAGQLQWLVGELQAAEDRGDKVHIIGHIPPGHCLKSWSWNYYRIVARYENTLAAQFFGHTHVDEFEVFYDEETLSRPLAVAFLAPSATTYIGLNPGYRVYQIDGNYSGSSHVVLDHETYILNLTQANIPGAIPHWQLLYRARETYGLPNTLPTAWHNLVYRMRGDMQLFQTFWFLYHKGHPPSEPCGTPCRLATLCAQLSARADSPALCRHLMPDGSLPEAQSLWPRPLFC
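Steps: dispense placental human ASM, pin compound, wait 10 min at room temperature, add HMU-PC0 substrate at 9 uM final, incubate 60 min at 37 °C, add stop solution raising pH to 10, read fluorescence.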
TDP1 cell noCPT: qHTS for Inhibitors of human tyrosyl-DNA phosphodiesterase 1 (TDP1): qHTS in cells in absence of CPT | DT40 Tdp1-/- hTDP1 cells, no CPT, ATP luminescence, 48 h | Potency, µM (series often up to 46.2 µM), hits mostly inhibitors | 420,000 compounds, 15% hits; note: nearly all actives have a fitted effect of over 55% in size
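Growth of hTDP1-complemented DT40 Tdp1-knockout cells is measured by ATP luminescence after at least 48 hr compound exposure at 37 °C, with DMSO substituting for the 20 nM CPT used in the parallel screen.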
TGFb SMAD3 inh: blocks TGF-b signaling; HepG2 CAGA-GFP TGF-b/SMAD3 reporter, GFP fluorescence, 18 h; TGF-beta stimulated, 500 pg/mL final; Potency, µM (series often up to 46.1 µM), most hits filed as inhibitors; 410,000 compounds, 1.2% hits; note: nearly all actives have a fitted effect of over 65% in size
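Smad-responsive CAGA-GFP expression was quantified in HEPG2 cells exposed to compounds and 500 pg/mL final TGF-beta for 18 h at 37 degrees C; unstimulated wells defined full inhibition.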
HepG2 viability: HepG2 cytotoxicity, counter-screen for TGF-b inhibitors | 410,000 compounds, 0.76% hits | HepG2 CAGA-GFP viability, ATP luminescence, 18 h | Potency, µM (doses to about 46.1 µM), usual class: cytotoxic | AID 588856
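HepG2 CAGA-GFP cells (1000/well, DMEM with 1% FBS) received compound, then TGF-beta at 500 pg/mL final, and were incubated 18 hours at 37 degrees C. Viability was read by CellTiter-Glo luminescence. Media-only wells were set as complete cell-killing and DMSO as no toxicity.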
IL-1B inflam inh: blocks inflammasome-driven IL-1 beta release; THP-1 LPS/ATP IL-1B secretion, AlphaLISA, 16 h; active compounds read low; activity change, % at 57.5 µM; 360,000 compounds, 4.7% hits; AID 743279; in the data active = activity change below about -50%; inconclusive = mostly about -30% to -49%
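THP-1 cells pretreated 1 hr with compounds (up to 57.5 uM final), then stimulated with LPS (250 ng/mL final) plus ATP (1.25 mM final); secreted IL-1B measured by AlphaLISA after 16 hr, decreased signal indicating inhibition.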
A number is an active result; n = inactive; u = inconclusive; x = no result shown; ! = a repeat was not active; [ ] = another dose, or the depositor's remark. Unless noted, calls come from the whole dose curve; as a rule, active = well fitted curve in the direction sought with a large enough effect; inconclusive = small, poorly fitted or top-dose-only effect, or another doubt; inactive = no such curve, though single readings can be large; an effect the other way counts as inactive or inconclusive.

SMILES	TDP1 cell CPT	ASM inhibitor	TDP1 cell noCPT	TGFb SMAD3 inh	HepG2 viability	IL-1B inflam inh
CC(C)N1CC(O)=C(c2nc3ccccc3c(=O)[nH]2)C1=N	n	n	u	n	n	u
CC(C)(C)NC(=O)c1cccc(NC(=O)c2ccc3c(c2)C(=O)N(C(C)(C)C)C3=O)c1	u	n	10.3µM	u	n	-96.0
O=C(c1cccc(C(=O)N(c2ccccn2)C2CCCCC2)c1)N(c1ccccn1)C1CCCCC1	11.6µM	n	9.2µM	n	n	n
CCOC(=O)N1CCN(Cc2nc3cc(NC(=O)c4ccccc4Cl)ccc3n2C(C)C)CC1	1.46µM	x	1.46µM	u	n	x
Oc1ccc(N=Cc2ccc(O)c(O)c2)cc1	u	n	u	u	n	-55
CCOc1ccc(CCNC(=O)CS(=O)Cc2nc(-c3ccc(C)cc3)oc2C)cc1OCC (stereo not drawn)	16µM!	n	u	u	n	n
COCCNC(=O)/C(C#N)=C/c1ccc(-c2ccc(S(=O)(=O)N3CCOCC3)cc2)o1	u	n	u	n	n	n
Cc1csc(NC(=S)NC(=O)c2ccccc2)n1	u	n	18µM	u	n	n
Fc1ccc2c(c1)c1n[nH]c(=S)nc1n2CCc1ccccc1	u	n	u	n	n	n
Cc1ccc(C)c(N2CCN(C(=O)c3ccc4c(Cl)c5c(nc4c3)CCCC5)CC2)c1	16µM	x	u	u	n	x
O=C1C2C(c3ccccc3)CC=CC2C(c2cccc(Br)c2)N1Cc1ccccc1 (stereo not drawn)	x	x	x	u	n	x
CC1=C2CCCC[C@@]23C2C(=O)N(C)C(=O)[C@@H]2ON3OC1 (stereo partly drawn)	n	x	n	x	x	n
CNc1ccc(/C=C/C(=O)c2cccc3ccccc23)cc1[N+](=O)[O-]	16µM	n	16µM	n	n	-92
Cc1c(C(=O)N(Cc2cccc(Br)c2)C2CCS(=O)(=O)C2)oc2ccc(F)cc12 (stereo not drawn)	u	n	u	n	n	n
CCc1nc2c(OCc3ccc(C(F)(F)F)cc3)cccn2c1N(C)C(=O)C1CC1	23µM	x	23µM	u	n	n
COc1ccc(S(=O)(=O)N(CC(=O)NC(C)c2ccccc2)c2ccc(C)cc2)cc1OC (stereo not drawn)	u	x	5.8µM	u	22µM	x
CCOC(=O)c1c(NC(=O)C2CCCCC2)sc2c1CCN(C(C)C)C2	15µM	n	13µM	n	n	n
O=C(CCNC(=O)Cn1ccc2ccccc2c1=O)NCc1ccc(F)cc1Cl	n	n	n	n	n	n
CN(C)S(=O)(=O)c1ccc(C(=O)N2CCN=C2SCc2cccnc2)cc1	n	n	n	u	n	n
Cn1cccc1C(=O)N1CCC2(CCN(Cc3nccs3)CC2)CC1	n	x	n	x	x	x
Cc1cc(NC(=O)CCC(=O)N(CC(C)C)C(C(=O)NC(C)(C)C)c2ccccc2Cl)no1 (stereo not drawn)	n	n	n	n	n	n
COc1ccc(NS(=O)(=O)c2ccc3oc(=S)[nH]c3c2)cc1	n	n	n	n	n	n
Cc1c(N2C(=O)/C(=C/c3ccc(N(C)C)cc3)N(C)C2=S)c(=O)n(-c2ccccc2)n1C	n	n	n	n	n	n
NC[C@H]1O[C@@H](n2ccc(N)nc2=O)[C@H](O)[C@@H]1O	u	x	u	n	n	n
COc1ccc(NC(=O)CN2CCCC2c2cccs2)cc1S(=O)(=O)N1CCCCC1 (stereo not drawn)	u	n	u	u	n	u
SMILES	TDP1 cell CPT	ASM inhibitor	TDP1 cell noCPT	TGFb SMAD3 inh	HepG2 viability	IL-1B inflam inh
CCOc1ccc(S(=O)(=O)N2CCCCC2)cc1NC(=O)Cc1cccs1	u	n	18µM	n	n	n
COc1ccc(S(=O)(=O)N(C)C[C@@H]2OCc3cnnn3CCCC(=O)N([C@@H](C)CO)C[C@H]2C)cc1	n	x	n	n	n	n
COc1cccc(C2CC(c3c(-c4ccccc4)c4cc(Cl)ccc4[nH]c3=O)=NN2S(C)(=O)=O)c1OC (stereo not drawn)	20.6µM	n	16.4µM	u	n	u
O=C(Nc1ccc(F)cc1)N(CCCN1CCOCC1)Cc1cc2cc3c(cc2[nH]c1=O)OCCO3	8.2µM	n	u	n	n	n
Cc1nnc(SC(C(=O)Nc2ccc(Cl)c([N+](=O)[O-])c2)c2ccccc2)[nH]c1=O (stereo not drawn)	n	n	n	n	n	n
Cc1nn(-c2ccccc2)c2sc(C(=O)Nc3cccc(Cl)c3)cc12	u	x	23µM	u	n	x
Cc1cccc(C)c1-n1nnnc1C1(C)CCC(=O)N1Cc1cccnc1 (stereo not drawn)	n	x	n	x	x	n
O=C(Nc1ccc(S(=O)(=O)N2CCOCC2)cc1)c1cc(-c2cc(Cl)ccc2O)n[nH]1	6.5µM	u	5.8µM	u	n	u
CCc1c(C)[nH]c2c1C(=O)C(CN1CCOCC1)CC2 (stereo not drawn)	n	n	n	n	n	n
Cc1nn(-c2ccccn2)c2c1-c1nc(N)sc1CC2	20µM	x	18µM	n	n	x
COc1ccccc1CNC(=O)c1cccc(S(=O)(=O)N2CCCC2)c1	n	n	n	n	n	n
Nc1ncc(S(=O)(=O)NCc2ccc(F)cc2)cn1	n	x	n	n	n	x
CCOC(=O)C1CCCN(C(=O)c2cnn(-c3ncc4c(n3)-c3ccccc3CC4)c2C)C1 (stereo not drawn)	n[9.04 µM]	x	n	x	x	x
O=C(c1ccc(S(=O)(=O)N2CCOCC2)cc1)N(c1ccccn1)C1CCCCC1	u	n	u	n	n	n
COCCNC(=O)c1ccc(CS(=O)(=O)c2ccc(Cl)cc2)o1	n	n	n	u	n	n
CCCOc1ccc(-c2nonc2NC(=O)c2oc3ccc(Cl)cc3c2C)cc1OCCC	u	x	7.31µM	n	n	x
Nc1nc(N)c(Cc2ccc(Cl)cc2Cl)c(N)n1	25.9µM	n	23.1µM	n	n	n
CCOC(=O)c1c(C)c(C(=O)Nc2ccccc2)c(C)n1CC	n	n	n	n	n	n
Cc1ccc2ccc(C(Nc3ccccc3)c3ccc(F)cc3)c(O)c2n1 (stereo not drawn)	9.2µM	x	5.8µM	x	x	n
OCc1cccc[n+]1Cc1ccccc1	n	n	n	n	n	n
NC(c1csc(Nc2cc(Oc3ccccc3)ncn2)n1)c1ccccc1Cl (stereo not drawn)	u	x	u	u	n	-89
COCCCNC(=O)c1c[nH]c2ccc(S(=O)(=O)N3CCc4ccccc43)cc2c1=O	n	n	u	u	n	n
CCOc1ccc(OCC(=O)NCCS(=O)(=O)N2CCN(c3cccc(Cl)c3)CC2)cc1	u	x	u	n	n	x
Cc1cc(C)cc(C(=O)NCCn2cc(C(=O)N3CCSCC3)nn2)c1	n[9.04 µM]	x	n	x	x	x
c1ccc(NC2=NCCN2CCC2CCCC2)cc1	u	n	n	n	n	n
CCOC(=O)C1CCCN(C(=O)c2cccc(NC(=O)c3nsc4ccccc34)c2)C1 (stereo not drawn)	20.6µM	x	20.6µM	n	n	x

Screens (PubChem BioAssay)
